# Test results from the supplement of paper PMC8728848.
# This is one part of a sample in which the strongest signals are shown more often than they occur.
# Key:
# Experiment in all cases: glycan array binding signal (z-score within array); higher = stronger binding
# Details in all cases: glycan notation: IUPAC condensed, linker removed
# [1] = target: Fuc(a1-2)Gal(b1-3)GlcNAc(b1-2)Man(a1-3)[Fuc(a1-2)Gal(b1-3)GlcNAc(b1-2)Man(a1-6)]Man(b1-4)GlcNAc(b1-4)GlcNAc
# Method in brief: (§1)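 Negative Z-scores can be read as non-binding. The Z-score is calculated within each array and then averaged across arrays of one protein sequence at different concentrations or buffers and across linkers. Arrays, 3228 in all, were curated from the Consortium for Functional Glycomics database and kept only where the protein sequence was available.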
# [2] = target: Fuc(a1-2)Gal(b1-3)GlcNAc(b1-3)GalNAc
# Method in brief: as §1
# [3] = target: Fuc(a1-2)Gal(b1-4)GlcNAc(b1-2)[Fuc(a1-2)Gal(b1-4)GlcNAc(b1-4)]Man(a1-3)[Fuc(a1-2)Gal(b1-4)GlcNAc(b1-2)Man(a1-6)]Man(b1-4)GlcNAc(b1-4)GlcNAc
# Method in brief: as §1
# [4] = target: Fuc(a1-2)Gal(b1-4)GlcNAc(b1-3)Gal(b1-4)GlcNAc(b1-3)Gal(b1-4)GlcNAc
# Method in brief: as §1
# [5] = target: Fuc(a1-2)[Gal(a1-3)]Gal(b1-4)GlcNAc(b1-3)[Fuc(a1-2)[Gal(a1-3)]Gal(b1-4)GlcNAc(b1-6)]GalNAc
# Method in brief: as §1
# [6] = target: Fuc(a1-2)[Gal(a1-3)]Gal(b1-4)[Fuc(a1-3)]GlcNAc
# Method in brief: as §1
# [7] = target: Fuc(a1-2)[GalNAc(a1-3)]Gal(b1-4)GlcNAc(b1-2)Man(a1-3)[Fuc(a1-2)[GalNAc(a1-3)]Gal(b1-4)GlcNAc(b1-2)Man(a1-6)]Man(b1-4)GlcNAc(b1-4)GlcNAc
# Method in brief: as §1
# [8] = target: Fuc(a1-3)[Gal(b1-4)]Glc6S
# Method in brief: as §1
# [9] = target: Fuc(a1-3)[Gal(b1-4)]GlcNAc(b1-3)GalNAc
# Method in brief: as §1
# [10] = target: Fuc(a1-4)GlcNAc
# Method in brief: as §1
# [11] = target: Gal(a1-3)Gal(b1-3)GlcNAc
# Method in brief: as §1
# [12] = target: Gal(a1-3)Gal(b1-4)[Fuc(a1-3)]GlcNAc
# Method in brief: as §1
# [13] = target: Gal(b1-3)GalNAc(a1-3)[Fuc(a1-2)]Gal(b1-4)GlcNAc
# Method in brief: as §1
# [14] = target: Gal(b1-3)GlcNAc(b1-2)Man(a1-3)[GlcNAc(b1-4)][Gal(b1-3)GlcNAc(b1-2)Man(a1-6)]Man(b1-4)GlcNAc(b1-4)GlcNAc
# Method in brief: as §1
# [15] = target: Gal(b1-3)GlcNAc(b1-2)[Gal(b1-3)GlcNAc(b1-6)]Man(a1-6)[Gal(b1-3)GlcNAc(b1-2)Man(a1-3)]Man(b1-4)GlcNAc(b1-4)GlcNAc
# Method in brief: as §1
# [16] = target: Gal(b1-3)GlcNAc(b1-3)Gal(b1-3)GlcNAc
# Method in brief: as §1
# [17] = target: Gal(b1-3)GlcNAc(b1-3)Gal(b1-4)GlcNAc(b1-3)Gal(b1-4)GlcNAc(b1-2)[Gal(b1-3)GlcNAc(b1-3)Gal(b1-4)GlcNAc(b1-3)Gal(b1-4)GlcNAc(b1-6)]Man(a1-6)[Gal(b1-3)GlcNAc(b1-3)Gal(b1-4)GlcNAc(b1-3)Gal(b1-4)GlcNAc(b1-2)Man(a1-3)]Man(b1-4)GlcNAc(b1-4)[Fuc(a1-6)]GlcNAc
# Method in brief: as §1
# [18] = target: Gal(b1-4)GlcNAc(b1-2)Man(a1-3)[Gal(b1-4)GlcNAc(b1-2)Man(a1-6)]Man(b1-4)GlcNAc(b1-4)GlcNAc
# Method in brief: as §1
# [19] = target: Gal(b1-4)GlcNAc(b1-3)Gal(b1-4)GlcNAc(b1-3)Gal(b1-4)GlcNAc(b1-2)Man(a1-3)[Gal(b1-4)GlcNAc(b1-3)Gal(b1-4)GlcNAc(b1-3)Gal(b1-4)GlcNAc(b1-2)Man(a1-6)]Man(b1-4)GlcNAc(b1-4)GlcNAc
# Method in brief: as §1
# [20] = target: Gal(b1-4)GlcNAc(b1-3)Gal(b1-4)GlcNAc(b1-3)Gal(b1-4)GlcNAc(b1-3)Gal(b1-4)GlcNAc(b1-3)Gal(b1-4)GlcNAc(b1-2)[Gal(b1-4)GlcNAc(b1-3)Gal(b1-4)GlcNAc(b1-3)Gal(b1-4)GlcNAc(b1-3)Gal(b1-4)GlcNAc(b1-3)Gal(b1-4)GlcNAc(b1-6)]Man(a1-6)[Gal(b1-4)GlcNAc(b1-3)Gal(b1-4)GlcNAc(b1-3)Gal(b1-4)GlcNAc(b1-3)Gal(b1-4)GlcNAc(b1-3)Gal(b1-4)GlcNAc(b1-2)Man(a1-3)]Man(b1-4)GlcNAc(b1-4)[Fuc(a1-6)]GlcNAc
# Method in brief: as §1
# [21] = target: Gal3S(b1-4)Glc6S
# Method in brief: as §1
# [22] = target: Gal6S(b1-4)Glc
# Method in brief: as §1
# [23] = target: Gal6S(b1-4)GlcNAc
# Method in brief: as §1
# [24] = target: GalNAc(b1-3)Gal(a1-4)Gal(b1-4)GlcNAc
# Method in brief: as §1
# [25] = target: GalNAc(b1-3)GalNAc
# Method in brief: as §1
# [26] = target: GalNAc(b1-4)GlcNAc(b1-2)Man(a1-3)[GalNAc(b1-4)GlcNAc(b1-2)Man(a1-6)]Man(b1-4)GlcNAc(b1-4)GlcNAc
# Method in brief: as §1
# [27] = target: GalNAc3S(b1-4)GlcNAc3S
# Method in brief: as §1
# [28] = target: GlcA(b1-6)Gal
# Method in brief: as §1
# [29] = target: GlcA3S(b1-3)Gal(b1-4)GlcNAc(b1-3)Gal(b1-4)Glc
# Method in brief: as §1
# [30] = target: GlcNAc(b1-2)Man(a1-3)[GlcNAc(b1-2)Man(a1-6)]Man(b1-4)GlcNAc(b1-4)[Fuc(a1-6)]GlcNAc
# Method in brief: as §1
binder,measurement,setting,value
"Sebin2 (Coprinopsis cinerea), A8PE78 (protein) MTTPFYAYCHNVQDDNTWRLGLVFANRSTADEWWRAISEATSSIPITKSITRVTPQYYTHDIRVWNMYNFFVDGNIKSISDKFRGRLFITLEYDRSGRGVSVFPPLHIVDHVSGNWYYIRSKTAPHLFWFYDETRNAIYASKEKRTRFKVSIRNPSPQTPKDAIMINSDDVVIHIKESLYVGVDSYLGHIIPTRAYRTFKFGELEGGAIAGIEVAENAEERCSSTFDGASLYFVGPDSSSPGEPWELV",glycan array binding signal (z-score),[1],0.911
same,glycan array binding signal (z-score),[2],-0.146
same,glycan array binding signal (z-score),[3],0.019
same,glycan array binding signal (z-score),[4],-0.116
same,glycan array binding signal (z-score),[5],4.59
same,glycan array binding signal (z-score),[6],-0.033
same,glycan array binding signal (z-score),[7],0.273
same,glycan array binding signal (z-score),[8],1.49
same,glycan array binding signal (z-score),[9],0.281
same,glycan array binding signal (z-score),[10],4.58
same,glycan array binding signal (z-score),[11],1.62
same,glycan array binding signal (z-score),[12],-0.524
same,glycan array binding signal (z-score),[13],-0.521
same,glycan array binding signal (z-score),[14],-0.222
same,glycan array binding signal (z-score),[15],1.02
same,glycan array binding signal (z-score),[16],-0.397
same,glycan array binding signal (z-score),[17],0.29
same,glycan array binding signal (z-score),[18],0.112
same,glycan array binding signal (z-score),[19],-0.131
same,glycan array binding signal (z-score),[20],0.421
same,glycan array binding signal (z-score),[21],0.515
same,glycan array binding signal (z-score),[22],-0.355
same,glycan array binding signal (z-score),[23],-0.138
same,glycan array binding signal (z-score),[24],-0.059
same,glycan array binding signal (z-score),[25],-0.129
same,glycan array binding signal (z-score),[26],-0.25
same,glycan array binding signal (z-score),[27],0.462
same,glycan array binding signal (z-score),[28],1.12
same,glycan array binding signal (z-score),[29],1.64
same,glycan array binding signal (z-score),[30],-0.213
